Assay outcomes deposited in PubChem by National Center for Advancing Translational Sciences (NCATS).
ATXN viability: viability counter-screen for ATXN expression inhibitors; S2 cells (HEK-293 line with an ATXN2-luciferase reporter) viability, CellTiter-Fluor protease fluorescence, 24 h; Potency, µM (highest dose often 56.7 µM), actives largely listed as cytotoxic; 0.49% of 400,000 active; note: potency is the fitted concentration of half-maximal effect; nearly all actives have a fitted effect of over 40% in size
MCF10A rerep: DNA re-replication induction in MCF 10a cells | MCF 10A DNA re-replication, Hoechst nuclear intensity, 48 h | Potency, µM (highest dose often 46.1 µM), for the others: top-dose activity, positive = re-replication, hits mostly activators | 2.9% of 350,000 active; note: potency is the fitted concentration of half-maximal effect; % of control where 0% means no effect; nearly all actives have a fitted effect of over 50% in size
ATXN2 expr inh: inhibitors of ATXN2 expression. HEK-293 ATXN2-luciferase reporter, luminescence, 24 h. Potency, µM (doses to about 57 µM), for inactives: at the highest dose activity change, negative = inhibition, actives largely listed as inhibitors. 0.72% of 360,000 active; note: potency is the fitted concentration of half-maximal effect; % is set by controls: 0 for no effect and ±100 for the full control effect; nearly all actives have a fitted effect of over 55% in size
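qHTS (up to 57 uM final) was run with 24 h compound exposure of reporter cells at 37 °C. Each well was multiplexed: SteadyGlo luminescence measured ATXN2-luciferase expression after a fluorogenic Gly-Phe-AFC viability readout (25 uM final).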
PINK1 expr mod: modulators of PINK1 expression; PINK1 immunofluorescence, high-content cytometry, 24 h; Potency, µM (titrated, usually from 76.6 µM), for inactives: top-dose activation (PINK1 increase), actives largely listed as activators; 0.2% of 410,000 active; AID 624263; active = well fitted activation curve with a large enough effect; inconclusive = small, poorly fitted or top-dose-only effect; cell line not stated here; note: potency is the fitted concentration of half-maximal effect; % of control where 0% means no effect; nearly all actives have a fitted effect of over 65% in size
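Compound titrations (5 concentrations, 24 h) on a stable cell line; DMSO and CCCP controls. Endpoint: fixed-cell PINK1 immunofluorescence with mitochondrial, cell and nuclear markers, scanned by microplate cytometer.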
SW480 rereplic: inducers of DNA re-replication in SW480 colon cancer cells | SW480 DNA re-replication, Hoechst DNA content imaging, 48 h | 1.8% of 340,000 active | AID 624297 | Potency, µM (top dose mostly 46.1 µM), for the others: top-dose re-replication activation, actives largely listed as activators; note: potency is the fitted concentration of half-maximal effect; % of control where 0% means no effect; nearly all actives have a fitted effect of over 55% in size
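Hoechst fluorescence of nuclei (405 nm excitation, 500-530 nm emission) measured by plate-scanning imager after 48 hr compound exposure at 37 C; re-replication scored as increased number of nuclei with elevated intensity.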
IL1B secr inh: inhibitors of inflammasome signaling (IL-1 beta secretion); 4.7% of 360,000 active; activity change, % at 57.5 µM; AID 743279; THP-1 LPS/ATP IL-1B secretion, AlphaLISA, 16 h; stronger effect = lower value; in the data active = activity change below about -50%; inconclusive = mostly about -30% to -49%; note: % is set by controls: 0 for no effect and ±100 for the full control effect
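THP-1 cells pretreated 1 hr with compounds (up to 57.5 uM final), then stimulated with LPS (250 ng/mL final) plus ATP (1.25 mM final); secreted IL-1B measured by AlphaLISA after 16 hr, decreased signal indicating inhibition.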
* hit, by the source's call; i = inactive; ? = inconclusive; / = not tested or not shown; [ ] = another dose, or the depositor's remark. Sampled rows, rich in hits. Any-hit rate of the full collection: about 7.1%. Unless noted, calls come from the whole dose curve; as a rule, active = well fitted curve in the direction sought with a large enough effect; inconclusive = small, poorly fitted or top-dose-only effect, or another doubt; inactive = no such curve, though single readings can be large; an effect the other way counts as inactive or inconclusive.

SMILES | ATXN viability | MCF10A rerep | ATXN2 expr inh | PINK1 expr mod | SW480 rereplic | IL1B secr inh
COc1ccc(Cn2c(C(=O)O)c(CNCc3ccccc3F)c3ccc(OC)cc32)cc1 | / | / | / | -0.5% | / | /
COc1cccc(CN2C(=O)c3ccccc3Sc3ccc(C(=O)OCc4ccco4)cc32)c1 | i | / | 3.6% | -0.1% | / | /
CCCS(=O)(=O)NCc1c(C)ncc2c1CCN(C(=O)/C=C/c1cccc(Cl)c1)C2 | i | / | / | 0.4% | / | /
O=C(NNc1nc2cc3c(cc2s1)OCCO3)c1ccc(F)cc1 | ? | 0.259µM* | 1.0% | 1.6% | -27.9% | -6.8
COc1ccc(NS(=O)(=O)c2ccc3oc(SC4CCOC4=O)nc3c2)cc1 (centres undefined) | i | 2.91µM* | 3.2% | 3.1% | ? | -8.4
COc1ccnc(N2CCN(c3ccc(Cl)cc3)CC2)c1C#N | i | -2.4% | -7.3% | 10.4%[38.3 µM] | -4.2% | -12.2
COc1ccc(OC)c(-n2c(N)c(C(=O)NCC3CCCO3)c3nc4ccccc4nc32)c1 (centres undefined) | i | 8.2µM* | -5.5% | 2.6% | 16.4µM* | 0.0
Cc1cccc2cc3c(NC(=O)C(C)C)nn(C)c3nc12 | i | ? | -13.5% | 6.0% | ? | 27.9
Cc1ccc(Cn2c(C(=O)Nc3ccc(Cl)cc3)cc3sccc32)cc1 | i | / | 4.3% | ? | / | /
NS(=O)(=O)c1ccc(N2N=C(c3ccccc3)CC2c2ccccc2Cl)cc1 (centres undefined) | i | 3.26µM* | ? | -1.5% | 4.61µM* | -24.7
COc1ccc(-n2nnc3c(SCC(=O)NCC4CCCO4)ncnc32)cc1 (centres undefined) | ? | ? | ? | 2.7% | 11.7% | -98.3*
COc1cccc(C(C(=O)NCC2CCCO2)N(C(=O)Cn2nnc3ccccc32)c2ccc(NC(C)=O)cc2)c1 (centres undefined) | i | -6.3% | 0.0% | 0.2% | -11.7% | -62.6*
COc1cc(NS(=O)(=O)c2ccc(NC(=S)NC(=O)CC(C)C)cc2)nc(OC)n1 | i | 7.7% | 3.6% | -0.5% | -4.6% | -16.8
CC(C)CCNC(=O)C(C)N(Cc1ccc(F)cc1)C(=O)c1ccc(CN2CCOCC2)o1 (centres undefined) | i | -4.0% | -3.0% | 0.2% | -3.5% | 16.4
CCc1cccc(NC(=O)c2sc3nc[nH]c(=O)c3c2C)c1 | / | / | / | 3.9% | / | /
CN1C(=O)c2cccc3c(S(=O)(=O)NCCc4ccccc4)ccc1c23 | ? | 23.1µM* | -4.0% | 1.8% | ? | 15.0
O=C(CN1CC(=O)Nc2ccccc21)NCCc1ccc(Cl)cc1Cl | ? | 16.3% | -27.4% | 3.8% | 10.6% | -101.9*
COc1ccc(/C=C2\SC(=S)N(CCC(=O)N3CCCCC3)C2=O)cc1 | i | 6.2% | -25.1% | 0.8% | 5.5% | -5.5
O=C(NCc1cccs1)c1nn(-c2ccccc2F)nc1CO | / | / | / | -0.1% | / | /
CC1C/C(=C/c2ccncc2)C(=O)/C(=C/c2ccncc2)C1 (centres undefined) | ? | 0.461µM* | / | -1.2% | ? | -83.9*
O=C(Cn1c(=O)oc2cc(S(=O)(=O)N3CCCCC3)ccc21)Nc1cccc(Cl)c1 | ? | / | ? | 12.7% | / | /
CCCCC1CN(CCNC(=O)c2ccccn2)Cc2ccccc2O1 (centres undefined) | i | / | / | -0.4% | / | /
Cc1ccc(NC(=O)Cc2ccccc2F)cc1S(=O)(=O)N1CCCCCC1 | ? | 16.8% | -25.1% | 4.3% | -3.5% | -3.6
O=C(O)/C=C\C(=O)Nc1ccc(N2CCN(c3ccc(Cl)c(Cl)c3)CC2)cc1 | i | 4.0% | -11.3% | 3.1% | 9.7% | -71.1*
O=C(N/N=C/c1ccc(O)cc1)c1ccc(COc2cc(Cl)ccc2Cl)o1 | i | 18.4µM* | -16.3% | 13.3% | 2.4% | 24.5
Cc1ccc(C(=O)Nc2nc(-c3ccco3)c(-c3ccco3)s2)o1 | i | ? | 8.7% | 10.1% | 2.7% | -57.1*
Cc1ccc(N2CCN(C(=O)NCc3noc4ccccc34)CC2C)cc1 (centres undefined) | i | / | -15.0% | 0.4% | / | /
